Assay [1] deals with PU.1 (IVT) (UniProt P17947 1-270). The experiment in a line: protein-binding microarray (PBM); 20 mM HEPES pH 7.9, 100 mM NaCl, 1 mM DTT, 0.2 mg/mL BSA, 0.02% Triton X-100, 2% milk, 0.4 mg/mL salmon testes DNA; 1 h; temperature not stated; high values mean tight binding. Particulars: dsDNA, one strand shown. The procedure, abridged:
(§1)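 Full-length untagged PU.1 was made by coupled human in vitro transcription/translation. It was bound for 1 h to custom double-stranded DNA microarrays carrying 20-bp genomic sites and single-nucleotide variants, 10 probes per site (5 per orientation). The binding buffer was HEPES pH 7.9 with 100 mM NaCl, 2% milk and salmon testes DNA. Bound protein was detected with anti-PU.1 and then a fluorescent secondary antibody. Binding is a z-score from scanned fluorescence after linear-regression normalisation.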

The target is the same in assay [2]. The assay is described as above. As to conditions: dsDNA, one strand shown. A digest of the protocol:
as §1
This is another data set of the same source.

Here are results for 52 sequences from PMC6451091, “NextPBM: a platform to study cell-specific transcription factor binding and cooperativity”.

The full ranking holds about 3,700 sequences; the median of “z-score” is about 4, and the highest 2% start at about 8.4. Shown is part of a subset that was picked to be rich in the highest values.

Consider “GCCTAGCACTTTAAAGGGAAATACTGTGGGTGCTAGGTCTTGATTCGCTTGACGCTGCTG”, for which the binding signal in the assay with PU.1 (IVT) [1] was 1.36 z-score. With “GCCTAGCACAGAAACAGGAACTGAGGCCAGTGCTAGGTCTTGATTCGCTTGACGCTGCTG”, the binding signal in the assay with PU.1 (IVT) [2] came out at 4.78 z-score. On the same count and under the same terms, as for “GCCTAGCACGAAAACAGGAAGTCCGATAGGTGCTAGGTCTTGATTCGCTTGACGCTGCTG”, the figure is 7.15 z-score. As to “GCCTAGCACTGGGAGAGGAAGTGATGAGCGTGCTAGGTCTTGATTCGCTTGACGCTGCTG”, the binding signal with PU.1 (IVT) [1] was determined as 4.01 z-score.

With “GCCTAGCACAAGCAGAGGAAGTGAGATTTGTGCTAGGTCTTGATTCGCTTGACGCTGCTG”, the binding signal in the assay with PU.1 (IVT) [2] was determined as 3.71 z-score. Same read-out and setting: the same measure for “GCCTAGCACCAAAAAGGGAAGTGGACGCTGTGCTAGGTCTTGATTCGCTTGACGCTGCTG”: 6.7 z-score; for “GCCTAGCACATCATCAGGAACTGAAACTGGTGCTAGGTCTTGATTCGCTTGACGCTGCTG”: 1.18 z-score. As to “GCCTAGCACAAAGAGAGGAAGTCCCAAGAGTGCTAGGTCTTGATTCGCTTGACGCTGCTG”, the binding signal with PU.1 (IVT) [1] worked out at 3.78 z-score. In the case of “GCCTAGCACTCAAGAAGGAAGTGCCAAATGTGCTAGGTCTTGATTCGCTTGACGCTGCTG”, the binding signal in the assay with PU.1 (IVT) [1] was 3.31 z-score. On to “GCCTAGCACAGAAAAAGGAACTGTGCCCCGTGCTAGGTCTTGATTCGCTTGACGCTGCTG”, for which the binding signal with PU.1 (IVT) [2] turned out to be 3.05 z-score. On to “GCCTAGCACAGCAAGAGGAAGTCAAGTACGTGCTAGGTCTTGATTCGCTTGACGCTGCTG”, for which, in the assay with PU.1 (IVT) [1], the binding signal came to 4.55 z-score. In the assay with PU.1 (IVT) [2], “GCCTAGCACAGAAAGAGGAAGTCTCTGCCGTGCTAGGTCTTGATTCGCTTGACGCTGCTG” registered a binding signal of 7.37 z-score.

In turn, “GCCTAGCACGAAAAGAGGAAGTGTAACCAGTGCTAGGTCTTGATTCGCTTGACGCTGCTG” yielded a binding signal in the assay with PU.1 (IVT) [2] of 8.52 z-score. Regarding “GCCTAGCACGAAAAGAGGAAGTCAAACCAGTGCTAGGTCTTGATTCGCTTGACGCTGCTG”, the binding signal with PU.1 (IVT) [2] was 8.22 z-score. Still for that read-out and setting: as for “GCCTAGCACAGAAAGAGGAAGTTCCCGTCGTGCTAGGTCTTGATTCGCTTGACGCTGCTG”, the figure is 8.56 z-score. With “GCCTAGCACAGAAAGAGGAAATGACCTATGTGCTAGGTCTTGATTCGCTTGACGCTGCTG”, the binding signal with PU.1 (IVT) [1] worked out at 5.8 z-score. The same measure, in the same setting: the same measure for “GCCTAGCACAGGAAGAGGAAGTGACAGATGTGCTAGGTCTTGATTCGCTTGACGCTGCTG”: 6.27 z-score. With “GCCTAGCACAGAAAGAGGAAGTGACACTTGTGCTAGGTCTTGATTCGCTTGACGCTGCTG”, in the assay with PU.1 (IVT) [2], the binding signal was found to be 8.52 z-score.

As for “GCCTAGCACAGAAAGAGGAAGTTATGTGCGTGCTAGGTCTTGATTCGCTTGACGCTGCTG”, the binding signal in the assay with PU.1 (IVT) [2] came out at 8.58 z-score. With “GCCTAGCACAGAAAGAGGAAGAGAAACTTGTGCTAGGTCTTGATTCGCTTGACGCTGCTG”, the binding signal with PU.1 (IVT) [1] was 4.63 z-score. The same measure, in the same setting: the same measure for “GCCTAGCACAGAAAGAGGAAGAGCCTCAGGTGCTAGGTCTTGATTCGCTTGACGCTGCTG”: 5.13 z-score. The sequence “GCCTAGCACTGAAAGAGGAAGTGTAACCAGTGCTAGGTCTTGATTCGCTTGACGCTGCTG” yielded a binding signal in the assay with PU.1 (IVT) [2] of 7.2 z-score. For “GCCTAGCACAGAAAGAGGAAGTCGAGGTGGTGCTAGGTCTTGATTCGCTTGACGCTGCTG”, the binding signal in the assay with PU.1 (IVT) [2] came to 7.74 z-score. In the assay with PU.1 (IVT) [1], “GCCTAGCACACCAGGAGGAAGTGGTTGCAGTGCTAGGTCTTGATTCGCTTGACGCTGCTG” yielded a binding signal of 4.06 z-score. Regarding “GCCTAGCACCGAAAGAGGAAGTGCAACCAGTGCTAGGTCTTGATTCGCTTGACGCTGCTG”, the binding signal in the assay with PU.1 (IVT) [2] was 7.64 z-score.

For “GCCTAGCACGATAAGAGGAAGTGCTCTGTGTGCTAGGTCTTGATTCGCTTGACGCTGCTG”, in the assay with PU.1 (IVT) [1], the binding signal was 6.52 z-score. In turn, “GCCTAGCACTTTAAAGGGAAATGAAACTGGTGCTAGGTCTTGATTCGCTTGACGCTGCTG” had a binding signal in the assay with PU.1 (IVT) [2] of 1.39 z-score.

“GCCTAGCACGAAAAGAGGAACAGCCTCTGGTGCTAGGTCTTGATTCGCTTGACGCTGCTG” returned a binding signal with PU.1 (IVT) [1] of 5.13 z-score. Consider “GCCTAGCACGAAAGGGGGAAGTGACTAAGGTGCTAGGTCTTGATTCGCTTGACGCTGCTG”, for which the binding signal with PU.1 (IVT) [1] was determined as 5.51 z-score. Still for that read-out and setting: the same measure for “GCCTAGCACTCTCTGAGGAAGTGAAACTCGTGCTAGGTCTTGATTCGCTTGACGCTGCTG”: 2.86 z-score. As to “GCCTAGCACAGAAAGAGGAAGTGCTGAGGGTGCTAGGTCTTGATTCGCTTGACGCTGCTG”, in the assay with PU.1 (IVT) [2], the binding signal stood at 7.75 z-score. “GCCTAGCACAAAAAAAGGATATGAAAGTAGTGCTAGGTCTTGATTCGCTTGACGCTGCTG” yielded a binding signal with PU.1 (IVT) [1] of 0.953 z-score. Consider “GCCTAGCACAAAAAGAGGAACTGAATGTCGTGCTAGGTCTTGATTCGCTTGACGCTGCTG”, for which the binding signal in the assay with PU.1 (IVT) [2] turned out to be 7.27 z-score. On to “GCCTAGCACGAAAGGAGGAAGTACTGTGGGTGCTAGGTCTTGATTCGCTTGACGCTGCTG”, for which the binding signal with PU.1 (IVT) [2] was determined as 6.78 z-score. On to “GCCTAGCACAGAAAGAGGAAGTGCCTCTTGTGCTAGGTCTTGATTCGCTTGACGCTGCTG”, for which the binding signal with PU.1 (IVT) [2] turned out to be 8.4 z-score.

Consider “GCCTAGCACAGAAAGAGGAAGAGCTGCCAGTGCTAGGTCTTGATTCGCTTGACGCTGCTG”, for which the binding signal with PU.1 (IVT) [1] was 4.1 z-score.

For “GCCTAGCACAGAAAGAGGAAGTGGAAGAGGTGCTAGGTCTTGATTCGCTTGACGCTGCTG”, the binding signal with PU.1 (IVT) [2] came out at 8.16 z-score. In turn, “GCCTAGCACTCAAGGAGGAAGTGAGAGATGTGCTAGGTCTTGATTCGCTTGACGCTGCTG” yielded a binding signal with PU.1 (IVT) [1] of 4.31 z-score. In the assay with PU.1 (IVT) [1], “GCCTAGCACGTTTTGAGGAACTGAAACTCGTGCTAGGTCTTGATTCGCTTGACGCTGCTG” displayed a binding signal of 4.5 z-score. On the same count and under the same terms, as for “GCCTAGCACCGAAAAGGGAAATACTGTGAGTGCTAGGTCTTGATTCGCTTGACGCTGCTG”, the figure is 2.65 z-score. For the sequence “GCCTAGCACAGAAAGAGGAAGTGAAGCTAGTGCTAGGTCTTGATTCGCTTGACGCTGCTG”, the binding signal with PU.1 (IVT) [2] was 8.64 z-score. The same measure, in the same setting: as for “GCCTAGCACAGAAAGAGGAAGTGATGTTAGTGCTAGGTCTTGATTCGCTTGACGCTGCTG”, the figure is 8.46 z-score; as for “GCCTAGCACAGAAAGAGGAAGTGGGTGTTGTGCTAGGTCTTGATTCGCTTGACGCTGCTG”, 8 z-score. With “GCCTAGCACAGAAGAAGGAAGTGAAAGAAGTGCTAGGTCTTGATTCGCTTGACGCTGCTG”, the binding signal with PU.1 (IVT) [1] came to 4.5 z-score. “GCCTAGCACAGAAAGAGGAAGTGATTGAAGTGCTAGGTCTTGATTCGCTTGACGCTGCTG” yielded a binding signal with PU.1 (IVT) [2] of 8.32 z-score. Still for that read-out and setting: the same measure for “GCCTAGCACAGAAAGAGGAAGTGACTCAGGTGCTAGGTCTTGATTCGCTTGACGCTGCTG”: 8.06 z-score. Same read-out and setting: the same measure for “GCCTAGCACAGAAAGAGGAAGTGTTTATAGTGCTAGGTCTTGATTCGCTTGACGCTGCTG”: 8.43 z-score; for “GCCTAGCACAGAAAGAGGAAGAGAAACTAGTGCTAGGTCTTGATTCGCTTGACGCTGCTG”: 4.62 z-score. In the assay with PU.1 (IVT) [1], “GCCTAGCACAGAAAGAGGAAGACTAGTGTGTGCTAGGTCTTGATTCGCTTGACGCTGCTG” yielded a binding signal of 3.78 z-score. “GCCTAGCACTCCAGGAGGAACTGAAAGCTGTGCTAGGTCTTGATTCGCTTGACGCTGCTG” yielded a binding signal with PU.1 (IVT) [2] of 1.74 z-score. Same read-out and setting: as for “GCCTAGCACAAAAAGAGGAAATGATTTACGTGCTAGGTCTTGATTCGCTTGACGCTGCTG”, the figure is 6.97 z-score. Regarding “GCCTAGCACGAAAACAGGAACTGCAAATAGTGCTAGGTCTTGATTCGCTTGACGCTGCTG”, the binding signal with PU.1 (IVT) [1] came to 6 z-score.
